Screens: PubChem BioAssay, National Center for Advancing Translational Sciences (NCATS)
TRHR agonist-1: qHTS for Small Molecule Agonists and Allosteric Enhancers of Human TRH Receptor: Primary Screen for Agonists. Thyrotropin-releasing hormone receptor (Homo sapiens), P34981. TRHR cells, calcium flux fluo-8, FDSS agonist mode. activation, % at 2 µM. hit rate 0.18% among 360,000. AID 493084, 2011; also: 0% is about no effect
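Read-out: compound-evoked intracellular calcium rise in TRHR cells, fluo-8 dye, kinetic FDSS fluorescence at 1 s/cycle following a 10-cycle baseline. Cells cultured overnight before dye loading (30 min–1.5 h, RT).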
D1 PAM: Potentiators of Human D1 Dopamine Receptor: qHTS | AID 504651, 2011 | HEK293 TREx D1 cells, calcium flux, dopamine EC20 potentiation | hit rate 0.036% among 360,000 | potentiation, % at 10 µM | D(1A) dopamine receptor (Homo sapiens), P21728; in the data active = potentiation above about 30%; also: 0% is about no effect
Target sequence (P21728 whole entry, looked up): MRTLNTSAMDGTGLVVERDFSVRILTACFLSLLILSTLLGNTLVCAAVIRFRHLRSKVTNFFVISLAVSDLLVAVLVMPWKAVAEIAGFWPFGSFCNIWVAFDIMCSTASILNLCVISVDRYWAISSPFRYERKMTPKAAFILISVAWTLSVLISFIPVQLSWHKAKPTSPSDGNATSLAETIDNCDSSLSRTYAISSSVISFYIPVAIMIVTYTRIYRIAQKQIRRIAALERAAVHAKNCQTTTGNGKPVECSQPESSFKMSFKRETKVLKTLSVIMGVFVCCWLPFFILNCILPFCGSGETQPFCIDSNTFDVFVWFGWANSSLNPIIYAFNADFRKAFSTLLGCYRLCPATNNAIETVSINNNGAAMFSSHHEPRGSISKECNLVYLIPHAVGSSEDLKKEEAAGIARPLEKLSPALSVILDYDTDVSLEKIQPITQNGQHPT
TRHR enhancer-1: qHTS for Small Molecule Agonists and Allosteric Enhancers of Human TRH Receptor: Primary Screen for Enhancers. Thyrotropin-releasing hormone receptor (Homo sapiens), P34981. TRHR cells, fluo-8 calcium fluorescence, EC20 TRH enhancement. enhancement, % at 2 µM. hit rate 0.66% among 360,000; in the data active = enhancement above about 30%; also: 0% is about no effect
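TRHR-expressing cells loaded with fluo-8 calcium dye were read kinetically (ex 480/em 530) during compound addition, then stimulated with an EC20 of TRH (10 nM final). Enhancement of the Gq-mediated intracellular calcium response was scored.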
D1 antag: Antagonist of Human D 1 Dopamine Receptor: qHTS; AID 504652, 2011; HEK293 TREx D1 cells, calcium flux, dopamine EC80; stronger effect = lower value; hit rate 3.2% among 360,000; activity change, negative = inhibition, % at 10 µM; D(1A) dopamine receptor (Homo sapiens), P21728; in the data active = activity change below about -30%; also: % is scaled to controls: 0 for no effect and ±100 for the full control effect
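Antagonism measured as reduced calcium response to an EC80 dopamine addition following 180 s compound pre-read; cells were inducible HEK293 Trex D1 plated overnight at 30 C, read kinetically at 1 cycle/sec.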
D1 ag: Allosteric Agonists of the Human D1 Dopamine Receptor: qHTS. HEK293 T-REx D1 cells, calcium flux, agonist mode. AID 504660, 2011. hit rate 1% among 360,000. activation, % at 2 µM. D(1A) dopamine receptor (Homo sapiens), P21728; also: 0% is about no effect
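Tetracycline-induced HEK293 TREx D1 cells, force-coupled to calcium signalling, were dye-loaded with a no-wash calcium kit. Compound was pin-added after a 10 s baseline. Fluorescence was read kinetically at 1 cycle/s for 180 s, with calcium rises flagged as agonism.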
TRHR enhancer-2: qHTS for Small Molecule Agonists and Allosteric Enhancers of Human TRH Receptor: Confirmation Screen for Enhancers; shares compounds with TRHR enhancer-1; TRH receptor cell assay, enhancer confirmation qHTS; activity change, negative = inhibition, % at 46.1 µM; 970 tested, under 10 active; active = well fitted curve in the direction sought with a large enough effect; inconclusive = small, poorly fitted or top-dose-only effect, or another doubt; inactive = no such curve, though single readings can be large; an effect the other way counts as inactive or inconclusive;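 also: compound effect scored on response to added TRH at EC20 of 10 nM; 0% is about no effect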
TRHR agonist-2: qHTS for Small Molecule Agonists and Allosteric Enhancers of Human TRH Receptor: Confirmation Screen for Agonists. shares compounds with TRHR enhancer-1. TRHR-expressing cells, agonist activation read-out. Potency, µM (top dose mostly 46.1 µM), inactives show at the top dose activation, most hits filed as activators. hit rate 8% among 970. AID 493078, 2011; active = well fitted curve in the direction sought with a large enough effect; inconclusive = small, poorly fitted or top-dose-only effect, or another doubt; inactive = no such curve, though single readings can be large; an effect the other way counts as inactive or inconclusive; also: potency is read from the fitted curve at half-maximal effect; 0% is about no effect; nearly all actives have a fitted effect of over 75% in size
* hit, by the source's call; ? = inconclusive; . = not tested or not shown. Compounds with a hit are over-represented: about 4.7% of the library has one in this group of screens. Rule as the data show it, unless noted: active = activation above about 30%; inactive = the rest.

SMILES	TRHR agonist-1	D1 PAM	TRHR enhancer-1	D1 antag	D1 ag	TRHR enhancer-2	TRHR agonist-2
CCCN(C(=O)c1cc(Cl)nc2ccccc12)c1c(N)n(Cc2ccccc2)c(=O)[nH]c1=O	0	-6	1	-23	2	.	.
C[C@@H](C(=O)N1CCNCC1)n1cc(CCCN=C(N)N)nn1	0	-2	64*	0	6	-2	-1%
Cc1ccccc1NC(=O)CN1CCOCC1	0	-3	56*	-2	3	14	0%
NS(=O)(=O)c1ccc(NC(=O)CSC2CCCCC2)cc1	0	0	45*	-15	1	-1	0%
Cc1cc(C)cc(-n2ccnc2SCC(=O)Nc2ccc3c(c2)OCCO3)c1	-1	-4	4	-25	0	.	.
COC(=O)c1c(NC(=O)CSc2nnc(C)c(=O)[nH]2)sc(C)c1C	0	-5	-1	5	2	.	.
COc1ccc(/C(C)=N/Nc2ncc(Cl)cc2Cl)c(O)c1	0	4	14	-9	10	.	.
COc1ccc(CN2C(=O)c3cccnc3C2=O)cc1S(=O)(=O)N(C)c1cccc(C)c1	-1	-5	-2	-13	0	.	.
NC(=O)NCCCC(NC(=O)c1ccc(C#CC2(O)CCCCC2)cc1)C(=O)O (configuration not stated)	0	-4	43*	-4	4	-4	-1%
O=C1c2ccccc2-c2onc3ccc(N4CCCC4)c1c23	54*	8	-13	-21	167*	5	?
O=S(=O)(c1cccs1)N1CN(Cc2ccccc2)c2nc3ccccc3nc21	0	-1	56*	0	2	-1	4%
Cc1ccc(-n2c(SCC(=O)Nc3ccc4c(c3)OCO4)nc3c([nH]c4ccccc43)c2=O)cc1	0	-6	5	18	0	.	.
OCCC1CN(Cc2ccc3nsnc3c2)CCN1CCc1ccccc1 (configuration not stated)	0	-4	45*	-6	3	-5	1%
CC(C)Cc1ccc(S(=O)(=O)Nc2cccnc2)cc1	0	-1	58*	-8	18	-6	1%
O=C(Cn1c(=O)n(CCCS(=O)(=O)C2CCCCC2)c(=O)c2ccccc21)Nc1ccccc1F	-1	-1	-3	-3	1	.	.
S=C(Nc1ccccc1)N1CCN(C/C=C/c2ccccc2)CC1	0	-5	0	-8	9	.	.
O=C(N/N=C/c1c(O)ccc2ccccc12)c1ccc(CO)nc1	32*	-3	1	10	23	4	?
CC1(C)CC(=O)C(C=Nc2ccc(C(=O)c3ccccc3)cc2N=CC2=C(O)CC(C)(C)CC2=O)=C(O)C1	27	0	-3	-14	86*	-4	2%
Cc1ccccc1NC(=O)CSc1nc(-c2ccccc2)cn1-c1ccccc1F	0	-5	-3	1	8	.	.
C/C(=N\NC(=O)Nc1ccccc1)c1ccc2ccccc2c1	-1	-11	3	5	3	.	.
CCCCOc1ccc(CNC(=O)c2cnc3sc(N4CCOCC4)nn3c2=O)cc1	0	-3	4	-5	0	.	.
Cn1ncc2c(N3CCN(c4cccc(Cl)c4)CC3)ncnc21	0	-1	1	-29	3	.	.
O=[N+]([O-])c1ccccc1S(=O)(=O)Nc1cccc(-c2ccc3nncn3n2)c1	1	-6	46*	-6	6	3	0%
Cc1cc(Cl)ccc1NS(=O)(=O)c1c(C)[nH]c(=O)[nH]c1=O	1	-2	15	11	0	.	.
O=C(O)Cn1c(=O)n(Cc2ccccc2)c2ccccc21	0	-6	0	-10	4	.	.
SMILES	TRHR agonist-1	D1 PAM	TRHR enhancer-1	D1 antag	D1 ag	TRHR enhancer-2	TRHR agonist-2
N#Cc1nc(Nc2cc(F)cc(F)c2)c2ncn(C3CCCC3)c2n1	1	3	2	1	3	.	.
COc1ccc(C(=O)N2CCN(Cc3ccccc3C(F)(F)F)CC2)cc1	32*	0	-8	-4	7	-3	1%
CCc1ccc2occ(CC(=O)Nc3ccc(C)c(C)c3)c2c1	-1	-2	63*	-1	15	-5	6%
Cc1nn(CC(=O)Nc2ccc3c(c2)nc2n3CCN(C3CCCCC3)C2)c(=O)c2ccccc12	0	-3	46*	1	1	6	6%
CCOc1ccc(NC(=O)Cn2c(=O)n(CCCS(=O)(=O)C3CCCCC3)c(=O)c3ccccc32)cc1	0	0	-2	4	2	.	.
COc1ccc(/C=C(/C(=O)c2ccc(Cl)cc2Cl)n2cncn2)cc1	2	-4	-5	2	2	.	.
CC1CCCN(S(=O)(=O)c2ccc(NC(=O)CCN3C(=O)c4ccccc4C3=O)cc2)C1 (configuration not stated)	38*	0	-4	4	-1	-2	0%
CC1CCCCN1CCNC(=O)CN1C(=O)COc2ccccc21 (configuration not stated)	0	-1	51*	2	2	5	1%
Cc1c(NC(=O)Cn2nc(C(=O)O)c3ccccc3c2=O)c(=O)n(-c2ccccc2)n1C	0	5	46*	29	3	-3	-1%
Cc1cc(C)cc(OCC(O)CN2CCN(Cc3ccc4c(c3)OCO4)CC2)c1 (configuration not stated)	0	-7	44*	-7	22	-2	-1%
CC1CCN(C(=O)c2ccc(NS(=O)(=O)c3ccccc3)cc2)CC1	-1	-8	44*	-32*	7	1	1%
COc1cccc(SCC2(O)CCN(C(=O)c3ccc(Cl)cc3)CC2)c1	0	-1	59*	0	3	-5	0%
Cc1ccc(CC(=O)N(Cc2nc(-c3ccc(C)cc3)no2)C(C)C)cc1	0	0	-1	-2	7	.	.
Cc1oc(-c2cccc(Cl)c2)nc1CN1CCC(C(=O)NC2CC2)CC1	0	-4	-8	5	3	.	.
